In PubChem BioAssay (NCI) one finds growth data, which are given here for three compounds.

The panel holds about 83,000 compounds, 20% with a hit somewhere; the sample as a whole holds those more often.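 Single-dose data. Exposure time 48 hours. Values below 10 considered active.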 Unmarked numbers belong to inactive results. Calls of active or inactive are those of the source.

The experiment concerns HL-60(TB) leukemia. Nature of the experiment: NCI-60 one-dose screen, 48 h (100 = growth as untreated, 0 = no growth, -100 = all killed). To be noted: 10 µM unless noted.

Regarding `CCOC(=O)C1=C(C)N(C)C(=O)N(C)C1c1ccccc1` (stereo not drawn), the growth is -4.05% (active).
The figure for `CCOC(=O)C(NC(=O)C(Cl)Cl)C(O)c1ccccc1` (stereo not drawn) is 113%.
For `C=C1C[C@@]2(C)C(CC[C@]3(C)C2CC=C2C4CC(C)(C)C[C@@H](OC(=O)/C(C)=C\C)[C@]4(C(=O)O)CC[C@]23C)C(C)(C)C1=O` (stereo partly drawn) the value was -32.4% (active).
